# Hits are enriched below; roughly 21% of the tested compounds scored in any of these assays.
# CHX counter: Cycloheximide Counterscreen for Small Molecule Inhibitors of Shiga Toxin; cell reporter, cycloheximide protein synthesis inhibition counterscreen; max response, %; actives 12% (n = 300,000); in the data active means max response mostly above about 13%, no sharp cut-off; inactive means mostly below about 14%; further: read at 38.3 µM for the half of the compounds with a filed dose
# HCMV antiviral: qHTS Assay for inhibitors of the human cytomegalovirus (HCMV); HFF cells, HCMV-luciferase reporter, 72 h; active compounds read low; activity change, negative = inhibition, % at 57.5 µM; actives 4.5% (n = 410,000); in the data active means activity change below about -60%; inconclusive means no clear call, values can overlap the other calls; inactive means above about -39%
#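 Compounds were evaluated in HFFs infected with an HCMV luciferase reporter virus (MOI 1 PFU/cell). Luciferase in lysates collected 72 h post infection served as the replication measure.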
# Pf growth 96h: Primary qHTS for delayed death inhibitors of the malarial parasite plastid, 96 hour incubation | Potency, µM (top dose mostly 28.7 µM), hits mostly inhibitors | AID 504834, 2011 | actives 6.9% (n = 320,000) | P. falciparum luciferase reporter growth, 96 h
#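 Luminescence readout: decreased luciferase signal marks inhibited growth of reporter-expressing P. falciparum in infected red cells (2% hematocrit, 0.05% parasitemia final), exposed to compound two generations (96 h, 37 C, 5% CO2).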
# HCV inh: qHTS Assay for Inhibitors of Hepatitis C Virus (HCV) | Potency, µM (series often up to 41.8 µM), hits mostly inhibitors | actives 3.4% (n = 340,000) | Huh7.5.1 HCVcc-Cre infection, luciferase reporter, 44 h
#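 Antiviral activity was scored by luciferase reporter output from cells infected with HCVcc-Cre (~0.5 moi) in presence of compound, 44 h infection period, cells seeded 1,000/well 4 h prior.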
# Shiga inhibitor: A qHTS for Small Molecule Inhibitors of Shiga Toxin | Vero cells, Shiga toxin protein synthesis inhibition reporter | inhibition, % at 38.7 µM | actives 9.2% (n = 290,000); in the data active means inhibition mostly above about 28%, no sharp cut-off; inactive means mostly below about 43%
# Pf growth 48h: Primary qHTS for delayed death inhibitors of the malarial parasite plastid, 48 hour incubation; P. falciparum luciferase growth in erythrocytes, 48 h; Potency, µM (highest dose often 28.7 µM), actives largely listed as inhibitors; actives 5.9% (n = 310,000)
#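 Parasite viability was followed by luminescence of a genomically integrated firefly luciferase. Cultures held 0.1% parasitemia at 2% hematocrit (final), incubated under 5% CO2 at 37 C.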
# A number is an active result; - = inactive; ? = inconclusive; . = no result shown; [ ] = dose if it differs, or a comment. Unless noted, the call rests on the fitted dose curve; in most records, active means well fitted inhibition curve with a large enough effect; inconclusive means small, poorly fitted or top-dose-only effect, or another doubt; inactive means no such curve, though single readings can be large or run the other way.
SMILES,CHX counter,HCMV antiviral,Pf growth 96h,HCV inh,Shiga inhibitor,Pf growth 48h
CCOC(=O)c1c(S(=O)(=O)N2CCCCCC2)c(C)n(C)c1C,-,-,?,-,-,-
COc1cccc(NC(=O)CSc2nc(=O)n(Cc3cccnc3)c3c2CCC3)c1,.,-,.,.,.,.
N#Cc1c(N)nc2c(c1N)CC(COc1ccccc1)O2 (stereo unspecified),37.3,-,-,-,52.5,-
C/C(=N\N=C(N)N)c1ccc(Cl)c(Cl)c1,-,-,?,?,-,4.1µM
O=C1CC2(CCN(C(=O)c3ccccc3Cl)CC2)Oc2ccccc21,.,-,?,-,.,-
N#Cc1c(N2CCCCC2)nc(N)c2c(N)nc3c(c12)CC(c1ccccc1)O3 (stereo unspecified),-,-,4.15µM,-,-,5.86µM
Cc1cc(-c2ccc(Cl)cc2)c2cnn(C(C)C)c2n1,30,-,-,?,-,-
CCCCc1ncc(/C=C(\Cc2cccs2)C(=O)O)n1Cc1ccc(C(=O)O)cc1,.,.,-,.,.,-
CCN1C(=O)/C(=C\c2cn(-c3ccccc3)nc2-c2cccnc2)SC1=S,-,-,?,-,-,12µM
COC(=O)c1ccc(S(=O)(=O)N2CCCN(Cc3cccc(Br)c3F)CC2)n1C,-,-74,-,?,-,-
Cc1ccc(/C=N/NC(=S)NCCc2ccccc2)s1,-,-,?,-,-,12µM
COc1ccc(N=C(C)C2=C(O)CSC2=O)cc1,40,-,-,-,-,.
COc1ccc(C(=O)CSc2nnc(-c3ccco3)n2C)cc1,-,-,.,-,-,-
O=C(CSc1nnc(-c2ccccc2Cl)o1)N1CCCCC1,37.4,-,-,-,83.2,-
COc1ccc(-c2cc3nc4c(c(=O)n3[nH]2)CCC4)cc1,21.2,-,-,-,-,?
CCc1ccc(NC(=O)C2CCN(S(=O)(=O)c3c(C)noc3C)CC2)cc1,-,?,5.9µM,-,-,-
Cc1ccc(NC(=O)CSc2nc(N)cc(=O)[nH]2)cc1S(=O)(=O)N1CCCCCC1,.,-,.,?,.,.
Cc1nn(C)c(C)c1/C=C(/C(=O)C(C)C)n1cncn1,-,-,?,-,-,?
CCc1ccc(C(=O)c2cn(CC(=O)Nc3ccc(OC)cc3OC)c3ccc(CC)cc3c2=O)cc1,.,-,.,.,.,.
O=C(O)[C@@H](c1ccccc1)N1Cc2ccccc2C1=O,-,-,?,-,-,.
OCc1cnc(SCc2cccc(F)c2)n1Cc1ccc(F)cc1,.,-71,.,.,.,.
COc1ccc([C@H]2/C=C\CN(C(=O)CC(C)(C)C)[C@@H](C)C(=O)N2Cc2ccc(F)cc2)cc1,.,-60,.,-,.,.
CC(NC(=O)Cn1ccc2cc(S(=O)(=O)N3CCCCCC3)ccc21)c1ccccc1 (stereo unspecified),.,-,.,.,.,.
CCOc1ccc(CCNC(=O)Cn2ncc3c([nH]c4ccccc43)c2=O)cc1OCC,.,-,.,.,.,.
Cc1ccc(Cn2c(=O)n(-c3cccc(C(F)(F)F)c3)c(=O)c3c(C)c(C)sc32)c(C)c1,.,-,.,.,.,.
SMILES,CHX counter,HCMV antiviral,Pf growth 96h,HCV inh,Shiga inhibitor,Pf growth 48h
COc1ccc(C2Nc3ccccc3C(=O)N2c2ccc(F)cc2)cc1CSc1ccccn1 (stereo unspecified),15,-,-,-,-,-
O=C(OCc1nnn(Cc2ccccc2)c1-c1c(COC(=O)c2ccccc2)nnn1Cc1ccccc1)c1ccccc1,-,.,1.9µM,?,-,3.3µM
Cc1ccccc1CN1C(=O)C(C)Sc2ccc(-c3ccco3)cc21 (stereo unspecified),.,-,.,.,.,.
Cc1ccc(-c2nnc(SCC(=O)Nc3nccs3)n2N)cc1,30,-,-,-,43,-
CC1CN(C(=O)c2cccc(C(=O)N3CC(C)OC(C)C3)c2)CC(C)O1 (stereo unspecified),-,-,15µM,-,-,-
CCOP(=O)(c1ccc(N(C)C)cc1)C(O)c1ccc(OC)cc1 (stereo unspecified),-,-,-,-,-,-
COc1cccc(-c2nc(COc3ccc(Cl)cc3Cl)no2)c1,14,-,-,-,-,-
Oc1ccccc1-c1cc(-c2ccc3c(c2)OCCO3)n[nH]1,32,-,-,-,-,-
O=C(NCCc1cn2ccccc2n1)c1cc(COc2ccc3ncccc3c2)on1,-,-75.7,-,2.51µM,-,?
COC(c1ccccc1)c1nnc(CCC(=O)N2CCN(Cc3cccs3)CC2)o1 (stereo unspecified),-,-,-,-,-,?
COc1ccc(CNC(=O)c2cc3c(=O)n(Cc4cccnc4)ccc3nc2C)cc1,.,-,.,.,.,.
COc1ccc(/C=C2\SC(=O)N(CCNC(=O)Cc3coc4cc(OC)ccc34)C2=O)cc1,-,-102.5,?,?,-,?
COCC(=O)N1C[C@H]2CON(C)[C@H]2C[C@H]1c1ccc(N2CCCCC2)cc1,.,-,.,.,.,.
COc1ccc(NC(=O)N2CCC(n3c(C)nc4cccnc43)CC2)cc1OC,.,-,.,.,.,.
COc1ccc(-c2csc(NC3=NCCCCC3)n2)cc1,33.3,?,-,?,108.3,-
CN1/C(=C/C(=O)c2ccc(Cl)cc2)Sc2cc3c(cc21)OCO3,40.5,-,-,-,67.6,-
CCCNC(=O)CSc1nc(-c2cccs2)cc(C(F)(F)F)n1,-,-,8.28µM,3.98µM,-,-
COc1ccc(N(CC(=O)NCCSc2ccc(C)cc2)S(=O)(=O)c2ccccc2)c(OC)c1,-,-,?,?,-,?
COc1ccc2[nH]c(C)c(CCNC(=S)Nc3ccccc3C)c2c1,-,-,?,?,-,?
CCc1nn(CC(=O)NCCC(C)C)c(=O)c2cc3occc3n12,.,-,.,.,.,.
Cc1ccc(NC(=O)Nc2nnc(Cc3ccc([N+](=O)[O-])cc3)s2)cc1,50,-,?,-,77,-
COc1cccc(C(NC(C)=O)c2nc(-c3ccccc3C)cs2)c1 (stereo unspecified),.,-,.,.,.,.
COc1ccc(-c2nc3cc(C)c(Br)c(C)n3c2Cc2ccc(C)cc2)cc1OC,.,-,.,.,.,.
O=[N+]([O-])c1ccccc1S(=O)(=O)N1CCCCC1,-,-,-,-,-,-
Cc1cccc(C(=O)N[C@H](C(=O)NCCc2ccc(S(N)(=O)=O)cc2)C(C)C)c1,-,-,-,-,-,-
SMILES,CHX counter,HCMV antiviral,Pf growth 96h,HCV inh,Shiga inhibitor,Pf growth 48h
CCn1ccc2cc(S(=O)(=O)N3CCCN(C(=O)NCCOC)CC3)ccc21,.,-,.,.,.,.
Cc1c(C(=O)Nc2ccccc2F)sc2nc3n(c(=O)c12)CCC3,45.2,-,-,-,95.1,-
CCOC(=O)c1c(C=O)c2sc(C)cc2n1C,22,-,-,-,-,-
Cc1nc2ccn(Cc3cccs3)c(=O)c2cc1C(=O)NCc1ccccc1,.,-,.,.,.,.
O=C(NC1CCCc2ccccc21)c1c(F)cccc1Cl (stereo unspecified),-,-67,-,-,-,-
COC(=O)c1c(C)nc2ccccc2c1-c1ccccc1,-,-,.,?,-,-
Cc1ccc(Nc2nc(N)nc(CN3CCN(c4ccccc4F)CC3)n2)cc1,-,-,6.57µM,?,-,?

# Bioassay records from PubChem.
